PubChem BioAssay AID588726 (The Scripps Research Institute Molecular Screening Center, 2011)
Among all 360,000 compounds or so, about 8,200 (2.3%) were called active. The sample holds actives, similar compounds and a random draw of the others, so the mix is not that of the screen. No stated cut-off is given here; in the data, active means inhibition above about 27%; inactive means the rest.

Target: Fructose-bisphosphate aldolase (Mycobacterium tuberculosis (strain ATCC 25618 / H37Rv)) (UniProt P9WQA3)
Experiment: Mtb FBA enzyme inhibitors, primary screen, biochemical, fluorescence, strain H37Rv (AID 588726);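 further: 0% = vehicle and 100% = reference inhibitor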
Conditions: purified M. tuberculosis FBA, fluorescence read-out, at 1 µM, active compounds read high

Chain of Fructose-bisphosphate aldolase (Mycobacterium tuberculosis (strain ATCC 25618 / H37Rv)) (P9WQA3 whole entry, looked up): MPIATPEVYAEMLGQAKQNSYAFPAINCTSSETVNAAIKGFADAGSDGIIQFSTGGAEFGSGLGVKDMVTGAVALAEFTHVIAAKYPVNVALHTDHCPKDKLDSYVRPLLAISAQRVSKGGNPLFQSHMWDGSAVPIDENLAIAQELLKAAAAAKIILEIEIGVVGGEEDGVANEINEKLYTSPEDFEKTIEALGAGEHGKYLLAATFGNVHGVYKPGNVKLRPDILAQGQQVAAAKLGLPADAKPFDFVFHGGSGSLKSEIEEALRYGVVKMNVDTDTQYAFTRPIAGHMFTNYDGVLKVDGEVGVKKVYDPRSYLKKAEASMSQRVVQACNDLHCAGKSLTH

SMILES	inhibition
O=C(CNC(=O)c1ccccc1)NCC(=O)OCc1ccc(Cl)cc1	0.34% (inactive)
O=C(COc1ccc2c3c(c(=O)oc2c1)CCCC3)NCC(O)c1ccccc1 (stereo not drawn)	15.8% (inactive)
COc1cc(C(=O)OC2CCOC2=O)c([N+](=O)[O-])cc1OC (stereo not drawn)	1.88% (inactive)
CC(=O)Nc1ccc(S(=O)(=O)Nc2ccc(-c3ccc4nnc(C)n4n3)cc2)cc1	-1.85% (inactive)
CC(=O)N1N=C(c2ccccc2)OC1c1cccnc1 (stereo not drawn)	-0.2% (inactive)
C=Cc1ccc(C(=O)N2CCCC(CCC(=O)N3CCN(c4ccccn4)CC3)C2)cc1 (stereo not drawn)	-0.65% (inactive)
O=C(COc1ccccc1Cl)Nn1cnnc1	0.49% (inactive)
O=C1OCCN1C(=O)[C@H]1[C@H](c2ccccc2)C(c2ccc(F)cc2)=NN1c1ccccc1	11% (inactive)
CC(C)(C)OC(=O)NNc1c2ccccc2nc2ccccc12	74.1% (active)
CC(C)c1cc(NCc2ccccn2)n2c(nc3ccccc32)c1C#N	17.6% (inactive)
CCC(C)n1[nH]c(=O)c2c(C)cc(C)nc21 (stereo not drawn)	2.95% (inactive)
Cc1nn(Cc2ccccc2)c(C)c1C(=O)NCCCN1CCCC1=O	-1.19% (inactive)
CCCCN(CCCC)CCC(O)c1cc2c(Cl)cc(Cl)cc2c2cc(C(F)(F)F)ccc12 (stereo not drawn)	-0.59% (inactive)
CCOC(=O)c1c(S(=O)(=O)Nc2ccc(CN3CCC(C)CC3)cc2)c(C)n(C)c1C	1.42% (inactive)
CCCN(CCc1ccccc1)C1CCc2c(O)cccc2C1 (stereo not drawn)	3.16% (inactive)
O=S(=O)(c1ccc(Cl)s1)N1CCC2(CC1)OCCO2	0.69% (inactive)
COc1ccc(C2(O)C(=O)Nc3ccccc32)cc1 (stereo not drawn)	1.93% (inactive)
COc1ccc(N2CCN(C(=S)Nc3ccc(S(N)(=O)=O)cc3)CC2)cc1	-1.46% (inactive)
COCc1c(C(=O)OCc2c(C)noc2C)oc2ccccc12	5.69% (inactive)
Cc1ccc(-c2nc(C#N)c(NCCCn3ccnc3)o2)cc1	71.6% (active)
NC(=O)CCN1CCN(S(=O)(=O)/C=C/c2ccccc2)CC1	1.59% (inactive)
O=C(Nc1ccccc1C(=O)O)c1ccc(N2C(=O)C3CC=CCC3C2=O)cc1 (stereo not drawn)	-1.48% (inactive)

SMILES	inhibition
COC(=O)C(NS(=O)(=O)c1ccc(F)cc1)c1ccccc1 (stereo not drawn)	1.52% (inactive)
C[C@H](NC(=O)c1ccccc1Cl)C(=O)OCCOc1cccc(Cl)c1	4.6% (inactive)
CCCc1cc(=O)[nH]c(SCc2cc(=O)oc3c(C)c(C)ccc23)n1	-1.06% (inactive)
CCCCCC(=O)Nc1ccc(-c2cn3cccnc3n2)cc1	131% (active)
O=C(NCC1CCCO1)c1cc2c([nH]c3ccccc32)c(-c2ccc(F)cc2)n1 (stereo not drawn)	14% (inactive)
Cc1coc2c1c(C)cc1oc(=O)c(CC(=O)NCC(=O)N[C@H](C(=O)O)C(C)C)c(C)c12	105% (active)
COc1ccc(OC)c(S(=O)(=O)Nc2ccccc2F)c1	-2.78% (inactive)
CC(C)NC(=O)C(=O)NCCN1CCN(S(=O)(=O)c2ccc(Cl)cc2)CC1	2.59% (inactive)
O=c1oc2c(CN3CCCCC3)c(O)ccc2c2c1CCCCC2	502% [above what the read-out allows, likely interference] (active)
CCN(CC)S(=O)(=O)c1ccc(-c2cn3ccc(C)cc3n2)cc1	140% (active)
CC(C)(C)NS(=O)(=O)NC(=O)C1=C(N2CCCC2)COC1=O	-4.63% (inactive)
Cc1cc(C)cc(Oc2c(C(F)(F)F)oc3cc(OCC(=O)O)ccc3c2=O)c1	-1.51% (inactive)
Cc1ccc(C(=O)NC(=S)Nc2ccc3[nH]c(=O)[nH]c3c2)cc1C	2.47% (inactive)
Cc1cc(OC(C)C(=O)NC2CC(C)(C)NC(C)(C)C2)c2c(C)cc(=O)oc2c1 (stereo not drawn)	154% (active)
COc1ccc(N2CCN(C(=O)CSc3nnc4ncccn34)CC2)cc1	-2.52% (inactive)
Cc1[nH]n(-c2ccccc2)c(=O)c1CCOC(=O)c1ccc(C(F)(F)F)cc1	-0.48% (inactive)
Cc1cccc(NC(=O)COc2ccc(Br)cc2C)n1	2.29% (inactive)
CCNC(=S)N(CCN(CC)CC)Cc1cc2cc3c(cc2[nH]c1=O)OCCO3	22% (inactive)
N#CC1(C#N)C(C(=O)C23CC4CC(CC(C4)C2)C3)C12CCOCC2 (stereo not drawn)	1.25% (inactive)
COc1ccc(NC(=O)C2Cc3c(-c4ccc(Cl)cc4)ccnc3O2)cc1 (stereo not drawn)	-1.52% (inactive)
CC(=O)N1C(=O)/C(=C2\SC(=S)N(NC(=O)c3ccc(O)cc3)C2=O)c2ccccc21	31.8% (active)
O=c1[nH]cnc(O)c1C(c1ccc(F)cc1)c1c(O)nc[nH]c1=O	1.39% (inactive)

SMILES	inhibition
CCOC(=O)c1oc2c(CN3CCN(C)CC3)c(O)ccc2c(=O)c1-c1ccc(Br)cc1	-0.95% (inactive)
CC(NC(=O)COc1ccc(-c2ccccc2)cc1)C1CCCO1 (stereo not drawn)	0.11% (inactive)
COc1ccc(-c2nn(-c3ccccc3)cc2CN2CCCO2)c(F)c1	-2.2% (inactive)
Clc1cccc(Cc2c(-c3cccc(Cl)c3)nc3ccc(Cl)cn23)c1	6.59% (inactive)
COc1cccc(N(CC(=O)NC2CCCC2)C(=O)Cn2nnc(-c3ccc(C)o3)n2)c1	2.95% (inactive)
Cc1nn(-c2ccccc2)nc1C(=O)OCC(=O)N1CCCCC1C (stereo not drawn)	31.5% (active)
CCOCCCNc1c(CC)c(C)c(C#N)c2nc3ccccc3n12	4.3% (inactive)
COc1ccc(-c2cc(C(=O)N(C)Cc3ccccc3)c3ccccc3n2)cc1	69.9% (active)
O=[N+]([O-])c1ccc2c(c1)C(N1CCOCC1)/C(=C/C1(O)CCCCC1)O2 (stereo not drawn)	-4.67% (inactive)
CC(C)n1c(NCc2c[nH]c3ccccc23)nc2ccccc21	1.92% (inactive)
COc1ccccc1CN1CC(C(=O)NCCc2cn[nH]c2)CCC1=O (stereo not drawn)	3.36% (inactive)
CCCN(C(=O)CSc1nnnn1C)c1c(N)n(Cc2ccccc2)c(=O)[nH]c1=O	9.36% (inactive)
COCCNS(=O)(=O)c1cc(Br)ccc1OC	0.54% (inactive)
O=C1OCCN1C(=O)[C@H]1[C@H](c2ccc(F)cc2)C(c2ccccc2)=NN1c1ccc(Br)cc1	42.2% (active)
CCc1ccc(OCC(=O)OC(C)C(=O)NC2CC2)cc1 (stereo not drawn)	-0.68% (inactive)
Cc1ccc(-n2nc(-c3ccco3)cc2C(=O)NCc2cccnc2)cc1	-1.53% (inactive)
CC(C)(C)CC(=O)Nc1nc(C(N)Cc2ccc(C(F)(F)F)cc2)cs1 (stereo not drawn)	-1.2% (inactive)
CCOC(=O)N1CCN(C(=O)CSc2nc(C)nc3c2c(=O)n(C)c(=O)n3C)CC1	4.39% (inactive)
CCOc1ccc2nc(NCCNC(=O)C(C)(C)C)c(C)cc2c1	26.1% (inactive)
Cn1c(=O)c2cc(NC(=O)NCCc3cccs3)ccc2n1Cc1cccc(C(F)(F)F)c1	141% (active)
Cc1cc(C(=O)OCC(=O)NCc2ccco2)c(C)n1-c1ccccc1	-0.83% (inactive)
O=C(OCC(=O)N1CCCCCC1)c1ccc(Br)c(S(=O)(=O)N2CCOCC2)c1	-1.57% (inactive)

SMILES	inhibition
CCCC(C)n1[nH]c(=O)c2c(C)cc(C)nc21 (stereo not drawn)	4.12% (inactive)
CCOc1ccccc1C(=O)NC1CC2CCCC(C1)N2Cc1ccccc1 (stereo not drawn)	-3.49% (inactive)
CCc1c(C)nc2c(OC)cccc2c1Cl	6.78% (inactive)
C=CCNC(=O)C1CC2c3ccccc3C1c1ccccc12 (stereo not drawn)	-1.94% (inactive)
O=C(NC1CCCC1)C(c1ccco1)N(C(=O)c1ccco1)c1ccc(F)cc1 (stereo not drawn)	-0.27% (inactive)
Cc1ccc(C2Nc3ccccc3C(=O)N2CCN2CCNC2=O)cc1 (stereo not drawn)	95.6% (active)
CC1CC(NC(=O)/C(C#N)=C/c2ccc[nH]2)CC(C)(C)C1 (stereo not drawn)	-0.18% (inactive)
Cc1ccc(-c2nn(-c3ccccc3)cc2/C=C/C(=O)Nc2cccc(S(N)(=O)=O)c2)cc1	2.47% (inactive)
Cc1c(Cc2ccccc2)c(=O)oc2cc(OCC(N)=O)ccc12	65.5% (active)
CC(C)CCNc1nc(N2CCCC2)c2c(c1C#N)CCN(C)C2	4.23% (inactive)
CCOCCCNC(=O)c1c[nH]c2cc(C)ccc2c1=O	4.52% (inactive)
COC(=O)c1noc(C)c1-c1ccnn1C(=O)c1ccc(Cl)cc1	29.4% (active)
COC(=O)[C@]1(Cc2ccccc2)N[C@H](CN(C)S(=O)(=O)c2ccc(OC(F)(F)F)cc2)[C@@H]2C(=O)N(C)C(=O)[C@@H]21	0.06% (inactive)
O=C(COc1ccc2ccccc2c1)N1CCN(C(=O)c2cccs2)CC1	-0.2% (inactive)
CCOC(=O)N1CCN(Cc2nc3cc(NC(=O)CC)ccc3n2CC)CC1	0.91% (inactive)
COc1ccc(C2CC(c3cccs3)=NN2C(=O)COC(=O)c2cc3ccccc3cc2O)cc1OC (stereo not drawn)	-0.95% (inactive)
O=C(COc1ccc2oc3c(c2c1)CCCC3)Nc1ccccn1	1.77% (inactive)
CCCc1cc(=O)oc2c(C)c(OCC(=O)Nc3ccccn3)ccc12	14.2% (inactive)
O=C(NC1CC2CCCC(C1)N2C(=O)N1CCCCC1)C1CCCCC1 (stereo not drawn)	2.38% (inactive)
C[C@H](OC(=O)n1ccnc1)[C@@H]1O[C@@]2(C)CCC[C@@H]1O2	-0.83% (inactive)
OC(COCCC12CC3CC(CC(C3)C1)C2)CN1CCCCC1 (stereo not drawn)	-2.2% (inactive)
CN(C)C(=O)c1coc2nc3ccccc3nc12	131% (active)
